# The list is not random: actives were taken first. Their share in the collection is about 1.1%.
# NR2F2 inh = inhibitors of human COUP-TFII (NR2F2) | inhibition, % at 8.6 µM | 370,000 tested, 0.7% active | P24468 | HEK293T NGFI-A luciferase reporter, luminescence;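 active = inhibition above a per-plate cutoff, mean inhibition of test wells between control levels plus 3 SD, cut at about 38% in these data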;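 also: cells cotransfected with COUP-TFII expression vector driving the NGFI-A reporter; 0% = median of COUP-TF2 test wells and 100% = reporter-only cells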
# NCOA1 inh = inhibitors of human steroid receptor coactivator 1 (SRC1) | Q15788 | 360,000 tested, 0.12% active | HEK293 GAL4-SRC1 luciferase reporter, luminescence | AID 588354 | inhibition, % at 3.6 µM;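 active = inhibition above the campaign mean plus 3 SD, with each screening campaign given its own cutoff, cut at about 60% in these data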;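 also: 0% = DMSO treated cells and 100% = gossypol at 36 µM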
# GalR3 antag = blocks the human galanin receptor 3. 360,000 tested, 0.44% active. inhibition, % at 3 µM. HEK293 GalR3-CNG cAMP membrane potential fluorescence; galR3 body fused to GalR1 C-terminus. O60755;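 active = inhibition above the screen-wide average plus 3 SD, cut at about 13% in these data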;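 also: forskolin and galanin both at EC90 stimulate the cells; cAMP rise reported by CNG channel membrane potential dye signal; 0% = forskolin plus galanin with DMSO and 100% = forskolin alone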
# Target sequence (O60755 1-299 limits assumed): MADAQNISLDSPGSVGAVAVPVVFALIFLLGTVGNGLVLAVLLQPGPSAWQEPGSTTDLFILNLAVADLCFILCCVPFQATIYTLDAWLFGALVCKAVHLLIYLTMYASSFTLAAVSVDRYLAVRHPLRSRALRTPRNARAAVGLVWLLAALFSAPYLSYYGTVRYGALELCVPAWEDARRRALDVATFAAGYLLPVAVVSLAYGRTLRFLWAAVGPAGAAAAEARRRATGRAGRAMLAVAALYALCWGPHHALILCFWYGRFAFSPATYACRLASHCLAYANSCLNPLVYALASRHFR
# NCOA3 inh = human NCOA3 inhibition; HEK293 GAL4-SRC3 luciferase reporter, luminescence; inhibition, % at 3.6 µM; 360,000 tested, 0.17% active; AID 588352;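 active = inhibition above a per-campaign cutoff, the mean of all compounds plus 3 SD, cut at about 60% in these data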;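 also: 0% = DMSO-treated cells and 100% = gossypol-treated cells at 36 µM; higher means less SRC3-driven luciferase light from the GAL4 reporter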
# SRC2 inh = human SRC2 (NCOA2) inhibition | HEK293 GAL4-SRC2 luciferase reporter, luminescence | inhibition, % at 9 µM | AID 651957 | 370,000 tested, 0.17% active;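 active = inhibition above the mean inhibition of all tested compounds plus 3 SD, set per campaign, cut at about 52% in these data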;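 also: 0% = DMSO treated cells and 100% = cells given Gossypol at 36 µM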
# NR5A2 inv ag = suppresses constitutive activity of human LRH-1 | O00482 | HEK293T StAR-luciferase reporter, LRH-1 transfected, 24 h | inhibition, % at 3.6 µM | 360,000 tested, 0.13% active;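 active = inhibition above the mean inhibition of all tested compounds plus 3 SD, cut at about 73% in these data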;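 also: 0% = DMSO wells and 100% = reporter-only cells lacking LRH-1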
# The depositor's hits bear a star; . = no result shown.
SMILES,NR2F2 inh,NCOA1 inh,GalR3 antag,NCOA3 inh,SRC2 inh,NR5A2 inv ag
c1ccc(-c2nnc(-c3ccccn3)nc2NC2CCCCC2)cc1,-2.3,50.5,-8.2,78.2*,13.8,67.5
COC(=O)CCC(=O)N1C2=NC3=C(C(=O)N(Cc4ccc5c(c4)OCO5)C3=O)C3N(C)c4ccccc4[C@]23C[C@H]1CO (some centres not stated),4.3,.,.,.,-5.1,.
Cc1ccc(CN[C@@H]2CC[C@@]34CCCN3C(=O)CCC[C@H]4C2)cc1,-14.9,.,.,.,.,.
COc1ccc(CC(=O)Nc2ccc(-c3nnc(-c4ccccc4)o3)cc2)cc1OC,.,-37.7,.,-40.3,.,-30.0
Cc1cc(N)n(Cc2ccc(Cl)cc2)n1,3.8,0.8,3.3,13.1,-4.3,-2.5
CC(=NNC(=S)N1CC2CCC(CC2)C1)c1cnccn1,-0.9,76.6*,-4.2,77.8*,-28.5,7.7
CC1=NN(c2nc3ccccc3[nH]2)C(=O)C1Cc1ccccc1 (configuration not stated),.,50.9,.,74.6*,.,81.2*
Cn1c(CN2CCCCC2)nc2cc(NC(=O)c3ccccc3)ccc21,-14.4,-42.7,-6.4,-31.2,-24.9,-34.9
CC(C)(CO)NCc1cccc(OCc2ccc(Cl)cc2)c1,-4.1,-10.8,-6.9,-7.6,-1.9,-1.3
O=C1C=CC(=C(c2ccc(O)cc2)c2ccc(O)cc2)C=C1,31.1,58.9,-4.4,52.7,40.5,81.2*
COC(=O)CSc1nnc(-c2ccc(NS(=O)(=O)c3ccc(Cl)s3)cc2)o1,3.8,.,.,.,-1.2,.
COc1ccc(C=NNC(=S)NN=Cc2ccc(OC)c(OC)c2)cc1OC,-22.7,-83.6,15.8*,-50.6,-27.4,-24.3
CCCCCCCCCn1c2c(c(=N)c3c1CCC3)CCC2,.,70.6*,.,80.9*,.,97.2*
CC(=NNC(=S)N1CCN(C2CCCCCC2)CC1)c1ccccn1,31.9,72.8*,-7.0,68.8*,27.3,64.5
O=C(Nc1ccc([N+](=O)[O-])cc1)Nc1ccc(OC(F)F)c(Cl)c1,18.9,31.7,-6.7,75.1*,0.5,10.4
O=S(=O)(c1ccc(N=C2NN=C(c3cc(F)ccc3F)CS2)cc1)N1CCOCC1,40.5*,-14.5,-5.3,23.4,-8.6,5.3
CN(Cc1cnc2nc(N)nc(N)c2n1)c1ccc(C(=O)NC(CCC(=O)O)C(=O)O)cc1C(F)(F)F (configuration not stated),-20.4,66.6*,-4.8,72.5*,-16.4,44.6
O=C(c1ccco1)N1CCC(Oc2cccnc2)CC1,15.4,.,.,.,-47.3,.
COc1ccc(C(=O)NCC(=O)OCc2c(Cl)cccc2Cl)cc1OC,-4.4,-6.8,-1.1,65.8*,4.3,-7.7
COc1ccc(N(C(=O)CCl)C(C(=O)NCCc2ccccc2)c2cccs2)cc1 (configuration not stated),4.9,2.6,1.4,71.4*,46.8,-17.7
NS(=O)(=O)c1ccc(NC(=O)CSc2nc3ccccc3c(=O)n2-c2ccc(Br)cc2)cc1,-24.7,.,.,.,-0.1,.
NNc1ncnc2scc(-c3ccc(Cl)cc3)c12,12.5,17.1,-3.7,23.4,10.4,14.4
COc1cccc(N(C(=O)CCl)C(C(=O)NCCc2ccccc2)c2cccs2)c1 (configuration not stated),7.3,27.9,-4.6,68.1*,61.4*,25.6
O=C(Nc1ccccc1Oc1ccccc1)c1cc([N+](=O)[O-])ccc1Cl,-1.3,37.5,-3.9,57.3,54.6*,26.2
CC[C@H](CCCCCCCn1ccc2ccccc21)CCC(=O)N(c1ccccc1)c1ccccc1,-18.9,.,.,.,16.0,.
CC[C@@H](C(=O)[C@@H](C)[C@@H](O)[C@H](C)[C@@H]1O[C@@H]([C@@H](CC)C(=O)O)CC[C@@H]1C)[C@H]1O[C@]2(C=C[C@@H](O)[C@]3(CC[C@@](C)([C@H]4CC[C@](O)(CC)[C@H](C)O4)O3)O2)[C@H](C)C[C@@H]1C,44.8*,-39.4,-0.2,62.2*,2.5,85.8*

# Assay outcomes (PubChem)
